Results on eight sequences are retold here after PMC7862700, “An all-to-all approach to the identification of sequence-specific readers for epigenetic DNA modifications on cytosine”.

Holding throughout (assay): DAPPL (digital affinity profiling via proximity ligation, sequencing); 10 mM Tris-HCl pH 7.5, 50 mM NaCl, 1 mM DTT, 4% glycerol, room temperature, 30 min; GST-TFs on glutathione beads, 16-mer random dsDNA library, 0.1% formaldehyde crosslink after washing; high values mean tight binding
One test concerns the target T1, FEV (Homo sapiens, UniProt Q99581 1-238).
T1 sequence: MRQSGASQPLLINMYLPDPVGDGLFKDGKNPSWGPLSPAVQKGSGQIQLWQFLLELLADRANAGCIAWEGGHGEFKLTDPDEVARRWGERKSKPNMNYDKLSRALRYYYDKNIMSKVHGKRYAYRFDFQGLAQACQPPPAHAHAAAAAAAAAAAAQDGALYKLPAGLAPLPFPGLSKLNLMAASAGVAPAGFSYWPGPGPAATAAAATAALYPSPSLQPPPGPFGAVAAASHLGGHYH
The note with it: protein: recombinant; tags: N-terminal GST; dsDNA, one strand shown. In short, it runs like this: (§1)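 Pools were built from human transcription factors expressed in yeast as GST fusions, captured on glutathione beads and DNA-barcoded, along with a tag-only sample. Incubation with 200 nmole of a 16-mer random double-stranded DNA library lasted 30 min at room temperature in Tris/NaCl/DTT/glycerol buffer, and was followed by washing, 0.1% formaldehyde crosslinking, proximity ligation, PCR amplification and Illumina NextSeq500 sequencing. Binding signal is the quotient of each hexamer's read frequency for a factor and its frequency for the tag-only sample.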

Another test deals with ETV5 (Homo sapiens, UniProt P41161 1-510). The following applies: protein: recombinant; tags: N-terminal GST; dsDNA, one strand shown. The method in brief:
as §1

The target in another test is HSF1 (Homo sapiens, UniProt Q00613 1-529). The note with it: protein: recombinant; tags: N-terminal GST; chain copies: 3; dsDNA, one strand shown. In short, it runs like this: as §1
The target in a further test is T2, SPIC (Homo sapiens, UniProt Q8N5J4 1-248).
T2 sequence: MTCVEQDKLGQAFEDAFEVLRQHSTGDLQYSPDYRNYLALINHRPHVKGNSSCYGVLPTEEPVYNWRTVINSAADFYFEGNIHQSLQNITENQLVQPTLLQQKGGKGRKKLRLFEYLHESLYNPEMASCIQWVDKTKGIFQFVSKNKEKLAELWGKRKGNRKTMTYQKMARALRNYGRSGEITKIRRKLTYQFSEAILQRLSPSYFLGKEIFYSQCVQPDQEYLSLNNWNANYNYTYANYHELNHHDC
The note with it: protein: recombinant; tags: N-terminal GST; dsDNA, one strand shown. In short, it runs like this:
as §1

The next test has as its target ELF4 (Homo sapiens, UniProt Q99607 1-663). The following applies: protein: recombinant; tags: N-terminal GST; dsDNA, one strand shown. In short, it runs like this: as §1
In the next test the target is T3, ELK4 (Homo sapiens, UniProt P28324-2 1-405).
T3 sequence: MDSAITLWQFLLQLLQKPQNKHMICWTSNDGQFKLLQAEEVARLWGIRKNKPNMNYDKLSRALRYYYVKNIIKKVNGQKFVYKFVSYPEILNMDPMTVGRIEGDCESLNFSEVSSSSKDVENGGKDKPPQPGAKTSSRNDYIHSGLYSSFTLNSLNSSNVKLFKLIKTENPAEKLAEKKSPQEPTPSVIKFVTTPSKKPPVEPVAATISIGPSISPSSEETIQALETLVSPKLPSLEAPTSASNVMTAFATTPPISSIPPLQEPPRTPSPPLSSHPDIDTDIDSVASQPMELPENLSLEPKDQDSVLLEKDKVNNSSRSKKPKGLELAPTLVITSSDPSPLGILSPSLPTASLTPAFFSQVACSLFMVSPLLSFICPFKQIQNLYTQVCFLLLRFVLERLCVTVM
The following applies: protein: recombinant; tags: N-terminal GST; dsDNA, one strand shown. In short, it runs like this: as §1

In a further test the target is T4, ETV2 (Homo sapiens, UniProt O00321 1-342).
T4 sequence: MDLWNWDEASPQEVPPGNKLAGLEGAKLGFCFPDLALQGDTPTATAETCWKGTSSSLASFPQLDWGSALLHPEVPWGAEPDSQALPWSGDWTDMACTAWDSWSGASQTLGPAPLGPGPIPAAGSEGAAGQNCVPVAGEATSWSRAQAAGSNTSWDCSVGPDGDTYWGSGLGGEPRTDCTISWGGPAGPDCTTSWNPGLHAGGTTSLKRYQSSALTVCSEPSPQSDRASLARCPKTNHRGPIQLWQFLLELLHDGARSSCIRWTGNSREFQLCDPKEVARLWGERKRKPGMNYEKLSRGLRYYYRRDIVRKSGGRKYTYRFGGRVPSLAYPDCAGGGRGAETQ
The note with it: protein: recombinant; tags: N-terminal GST; dsDNA, one strand shown. The method in brief: as §1

The next test deals with T5, ELF3 (Homo sapiens, UniProt P78545 1-371).
T5 sequence: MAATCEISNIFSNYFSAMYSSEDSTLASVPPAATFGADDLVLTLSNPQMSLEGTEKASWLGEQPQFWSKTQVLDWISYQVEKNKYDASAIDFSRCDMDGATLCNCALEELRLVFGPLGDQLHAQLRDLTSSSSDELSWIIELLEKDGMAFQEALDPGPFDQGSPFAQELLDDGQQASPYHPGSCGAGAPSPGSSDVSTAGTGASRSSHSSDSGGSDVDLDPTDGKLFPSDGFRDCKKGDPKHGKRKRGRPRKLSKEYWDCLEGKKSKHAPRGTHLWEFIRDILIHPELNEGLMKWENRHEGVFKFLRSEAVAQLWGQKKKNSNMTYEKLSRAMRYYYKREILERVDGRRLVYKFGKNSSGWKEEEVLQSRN
The note with it: protein: recombinant; tags: N-terminal GST; dsDNA, one strand shown. In short, it runs like this: as §1

In the next test the target is CRX (Homo sapiens, UniProt O43186 1-299). The note with it: protein: recombinant; tags: N-terminal GST; dsDNA, one strand shown. In short, it runs like this:
as §1

A further test deals with ETV1 (Homo sapiens, UniProt P50549 1-477). The note with it: protein: recombinant; tags: N-terminal GST; dsDNA, one strand shown. The method in brief:
as §1

Chain of CRX (O43186 whole entry): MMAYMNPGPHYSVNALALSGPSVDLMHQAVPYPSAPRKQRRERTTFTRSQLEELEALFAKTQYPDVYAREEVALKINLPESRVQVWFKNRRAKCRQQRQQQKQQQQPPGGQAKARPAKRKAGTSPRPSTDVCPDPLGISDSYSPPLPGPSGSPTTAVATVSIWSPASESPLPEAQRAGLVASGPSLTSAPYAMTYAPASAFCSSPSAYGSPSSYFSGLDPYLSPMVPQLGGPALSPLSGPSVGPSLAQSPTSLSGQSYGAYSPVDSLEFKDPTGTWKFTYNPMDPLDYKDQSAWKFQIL
Chain of ETV5 (P41161 whole entry): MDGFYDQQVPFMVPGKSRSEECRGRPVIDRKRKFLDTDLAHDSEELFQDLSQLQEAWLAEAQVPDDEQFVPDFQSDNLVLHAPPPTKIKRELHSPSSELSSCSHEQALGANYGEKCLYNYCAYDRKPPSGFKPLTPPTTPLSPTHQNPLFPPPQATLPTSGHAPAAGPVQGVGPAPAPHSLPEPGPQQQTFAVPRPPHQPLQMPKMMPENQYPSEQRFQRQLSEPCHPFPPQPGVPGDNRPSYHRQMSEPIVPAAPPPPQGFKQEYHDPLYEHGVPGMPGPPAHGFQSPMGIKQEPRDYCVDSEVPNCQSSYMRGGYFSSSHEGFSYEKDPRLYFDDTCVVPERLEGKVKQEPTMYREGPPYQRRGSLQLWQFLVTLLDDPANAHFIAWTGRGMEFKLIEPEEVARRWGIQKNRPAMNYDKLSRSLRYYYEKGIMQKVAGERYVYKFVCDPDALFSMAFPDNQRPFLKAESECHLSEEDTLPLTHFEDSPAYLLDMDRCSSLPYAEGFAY
Chain of HSF1 (Q00613 whole entry): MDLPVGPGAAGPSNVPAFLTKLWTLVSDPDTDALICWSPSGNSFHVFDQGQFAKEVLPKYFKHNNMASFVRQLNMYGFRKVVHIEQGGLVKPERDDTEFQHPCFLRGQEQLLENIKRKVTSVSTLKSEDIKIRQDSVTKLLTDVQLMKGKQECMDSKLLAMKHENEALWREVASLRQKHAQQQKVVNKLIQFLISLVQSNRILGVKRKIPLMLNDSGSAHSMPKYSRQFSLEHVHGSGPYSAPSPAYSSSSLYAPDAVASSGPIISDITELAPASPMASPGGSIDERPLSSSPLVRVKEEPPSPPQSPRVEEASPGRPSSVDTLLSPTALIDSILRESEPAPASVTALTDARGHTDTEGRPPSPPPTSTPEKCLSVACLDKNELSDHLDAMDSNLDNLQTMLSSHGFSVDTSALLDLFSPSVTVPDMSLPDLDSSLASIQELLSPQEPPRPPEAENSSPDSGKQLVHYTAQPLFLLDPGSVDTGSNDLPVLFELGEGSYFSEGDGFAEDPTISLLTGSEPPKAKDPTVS
Chain of ETV1 (P50549 whole entry): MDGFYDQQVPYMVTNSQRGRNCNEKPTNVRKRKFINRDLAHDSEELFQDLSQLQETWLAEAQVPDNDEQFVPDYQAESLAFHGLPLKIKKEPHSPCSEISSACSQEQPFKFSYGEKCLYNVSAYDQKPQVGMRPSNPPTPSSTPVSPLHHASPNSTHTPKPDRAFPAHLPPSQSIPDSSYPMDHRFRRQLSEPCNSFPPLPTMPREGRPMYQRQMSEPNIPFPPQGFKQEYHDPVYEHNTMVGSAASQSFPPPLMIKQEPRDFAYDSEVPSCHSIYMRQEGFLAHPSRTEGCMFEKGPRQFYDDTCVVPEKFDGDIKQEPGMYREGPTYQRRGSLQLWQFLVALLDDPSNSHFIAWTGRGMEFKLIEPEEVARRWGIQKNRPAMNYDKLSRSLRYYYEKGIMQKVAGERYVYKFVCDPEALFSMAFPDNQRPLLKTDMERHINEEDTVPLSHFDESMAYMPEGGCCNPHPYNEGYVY
Chain of ELF4 (Q99607 whole entry): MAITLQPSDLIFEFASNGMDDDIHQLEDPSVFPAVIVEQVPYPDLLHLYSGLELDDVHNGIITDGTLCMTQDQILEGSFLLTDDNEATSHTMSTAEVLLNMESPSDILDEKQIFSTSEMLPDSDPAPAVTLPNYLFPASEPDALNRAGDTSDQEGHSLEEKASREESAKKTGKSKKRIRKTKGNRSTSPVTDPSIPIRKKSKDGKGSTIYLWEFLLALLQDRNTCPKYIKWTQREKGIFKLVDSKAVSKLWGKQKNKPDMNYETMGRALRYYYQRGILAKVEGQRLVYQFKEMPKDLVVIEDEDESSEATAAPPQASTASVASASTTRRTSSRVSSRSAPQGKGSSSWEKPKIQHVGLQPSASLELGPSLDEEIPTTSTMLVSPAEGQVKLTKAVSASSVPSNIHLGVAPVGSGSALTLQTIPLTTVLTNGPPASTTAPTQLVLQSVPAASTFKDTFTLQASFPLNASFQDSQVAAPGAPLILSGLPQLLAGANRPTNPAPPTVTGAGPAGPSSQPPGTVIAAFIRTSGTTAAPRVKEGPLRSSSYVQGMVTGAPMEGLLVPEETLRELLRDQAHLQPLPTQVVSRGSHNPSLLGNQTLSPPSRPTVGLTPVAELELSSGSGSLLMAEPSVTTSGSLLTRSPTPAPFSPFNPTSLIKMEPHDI

On to TCTCAC, for which the binding signal with FEV is 1.47 fold enrichment (6-mer frequency, TF over GST control); with ETV5 it was 1.34 fold enrichment (6-mer frequency, TF over GST control); with HSF1 it was 1.3 fold enrichment (6-mer frequency, TF over GST control); with SPIC, 1.55 fold enrichment (6-mer frequency, TF over GST control); in the test with ELF4, 1.37 fold enrichment (6-mer frequency, TF over GST control); in the test with ELK4, 1.35 fold enrichment (6-mer frequency, TF over GST control). For the same sequence, the binding signal in the test with ETV2 was 1.18 fold enrichment (6-mer frequency, TF over GST control); in the test with ELF3 it was 1.42 fold enrichment (6-mer frequency, TF over GST control); with CRX it was 1.33 fold enrichment (6-mer frequency, TF over GST control); with ETV1, 1.3 fold enrichment (6-mer frequency, TF over GST control).
Take ACCCTT: the binding signal in the test with FEV was 1.21 fold enrichment (6-mer frequency, TF over GST control); with ETV5, 1.25 fold enrichment (6-mer frequency, TF over GST control); in the test with HSF1, 1.09 fold enrichment (6-mer frequency, TF over GST control); with SPIC it was 1.02 fold enrichment (6-mer frequency, TF over GST control); with ELF4, 1.26 fold enrichment (6-mer frequency, TF over GST control); in the test with ELK4 it was 1.08 fold enrichment (6-mer frequency, TF over GST control). Moreover, the binding signal with ETV2 was 1.33 fold enrichment (6-mer frequency, TF over GST control); in the test with ELF3 it was 1.23 fold enrichment (6-mer frequency, TF over GST control); in the test with CRX, 1.15 fold enrichment (6-mer frequency, TF over GST control); in the test with ETV1, 1.18 fold enrichment (6-mer frequency, TF over GST control).
For TCGCTC, the binding signal with FEV was 1.23 fold enrichment (6-mer frequency, TF over GST control); with ETV5 it was 1.24 fold enrichment (6-mer frequency, TF over GST control); in the test with HSF1 it was 1.25 fold enrichment (6-mer frequency, TF over GST control); with SPIC, 1.24 fold enrichment (6-mer frequency, TF over GST control); with ELF4, 1.31 fold enrichment (6-mer frequency, TF over GST control); with ELK4 it was 1.29 fold enrichment (6-mer frequency, TF over GST control). Besides, the binding signal with ETV2 was 1.22 fold enrichment (6-mer frequency, TF over GST control); with ELF3, 1.4 fold enrichment (6-mer frequency, TF over GST control); with CRX it was 1.12 fold enrichment (6-mer frequency, TF over GST control); with ETV1, 1.38 fold enrichment (6-mer frequency, TF over GST control).
As to TGCTTC, the binding signal was 2.29 fold enrichment (6-mer frequency, TF over GST control) in the test with FEV; 2.1 fold enrichment (6-mer frequency, TF over GST control) with ETV5; 1.49 fold enrichment (6-mer frequency, TF over GST control) in the test with HSF1; 2.35 fold enrichment (6-mer frequency, TF over GST control) with SPIC; 1.98 fold enrichment (6-mer frequency, TF over GST control) with ELF4; 2.01 fold enrichment (6-mer frequency, TF over GST control) with ELK4. The binding signal in the test with ETV2 was 2.38 fold enrichment (6-mer frequency, TF over GST control); with ELF3, 2.25 fold enrichment (6-mer frequency, TF over GST control); with CRX, 1.22 fold enrichment (6-mer frequency, TF over GST control); with ETV1, 2.19 fold enrichment (6-mer frequency, TF over GST control).
Consider CACTAA, for which the binding signal was 1.12 fold enrichment (6-mer frequency, TF over GST control) in the test with FEV; 1.13 fold enrichment (6-mer frequency, TF over GST control) with ETV5; 1.29 fold enrichment (6-mer frequency, TF over GST control) in the test with HSF1; 1.25 fold enrichment (6-mer frequency, TF over GST control) with SPIC; 1.2 fold enrichment (6-mer frequency, TF over GST control) with ELF4; 1.2 fold enrichment (6-mer frequency, TF over GST control) with ELK4. Besides, the binding signal is 1.2 fold enrichment (6-mer frequency, TF over GST control) with ETV2; 1.3 fold enrichment (6-mer frequency, TF over GST control) with ELF3; 1.67 fold enrichment (6-mer frequency, TF over GST control) with CRX; 1.12 fold enrichment (6-mer frequency, TF over GST control) in the test with ETV1.
Turning to TTGGTA, the binding signal with FEV was 1.17 fold enrichment (6-mer frequency, TF over GST control); with ETV5, 1.23 fold enrichment (6-mer frequency, TF over GST control); in the test with HSF1, 1.16 fold enrichment (6-mer frequency, TF over GST control); with SPIC, 1.2 fold enrichment (6-mer frequency, TF over GST control); with ELF4 it was 1.25 fold enrichment (6-mer frequency, TF over GST control); with ELK4, 1.34 fold enrichment (6-mer frequency, TF over GST control). Moreover, the binding signal in the test with ETV2 was 1 fold enrichment (6-mer frequency, TF over GST control); in the test with ELF3 it was 1.25 fold enrichment (6-mer frequency, TF over GST control); with CRX it was 1.34 fold enrichment (6-mer frequency, TF over GST control); in the test with ETV1, 1.24 fold enrichment (6-mer frequency, TF over GST control).
Take TTAAAC: the binding signal with FEV was 1.21 fold enrichment (6-mer frequency, TF over GST control); with ETV5, 1.29 fold enrichment (6-mer frequency, TF over GST control); with HSF1, 1.7 fold enrichment (6-mer frequency, TF over GST control); with SPIC it was 1.05 fold enrichment (6-mer frequency, TF over GST control); with ELF4 it was 1.21 fold enrichment (6-mer frequency, TF over GST control); in the test with ELK4, 1.26 fold enrichment (6-mer frequency, TF over GST control). For the same sequence, the binding signal with ETV2 was 1.26 fold enrichment (6-mer frequency, TF over GST control); with ELF3, 1.19 fold enrichment (6-mer frequency, TF over GST control); with CRX, 2.58 fold enrichment (6-mer frequency, TF over GST control); with ETV1 it was 1.24 fold enrichment (6-mer frequency, TF over GST control).
As to TTAAGG, the binding signal was 1.16 fold enrichment (6-mer frequency, TF over GST control) with FEV; 1.11 fold enrichment (6-mer frequency, TF over GST control) with ETV5; 1.67 fold enrichment (6-mer frequency, TF over GST control) in the test with HSF1; 1.23 fold enrichment (6-mer frequency, TF over GST control) in the test with SPIC; 1.14 fold enrichment (6-mer frequency, TF over GST control) in the test with ELF4; 1.25 fold enrichment (6-mer frequency, TF over GST control) with ELK4. Also, the binding signal in the test with ETV2 is 1.23 fold enrichment (6-mer frequency, TF over GST control); in the test with ELF3 it was 1.2 fold enrichment (6-mer frequency, TF over GST control); with CRX, 2.78 fold enrichment (6-mer frequency, TF over GST control); in the test with ETV1 it was 1.15 fold enrichment (6-mer frequency, TF over GST control).
